Screening results deposited in PubChem BioAssay by National Center for Advancing Translational Sciences (NCATS).
Pf growth 48h = inhibits P. falciparum growth in the first generation, 48 h; P. falciparum luciferase growth in erythrocytes, 48 h; Potency, µM (highest dose often 28.7 µM), for the others: at the top dose activity change, negative = inhibition, usual class: inhibitors; 310,000 tested, 5.9% active; AID 504832; note: potency is the fitted concentration of half-maximal effect; % is set by controls: 0 for no effect and ±100 for the full control effect
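Growth was read as firefly luciferase luminescence after a 48 h, 37 C, 5% CO2 exposure of compounds to reporter-bearing P. falciparum cultures (0.1% parasitemia, 2% hematocrit final) in Albumax-supplemented RPMI 1640.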
AMA1-RON2 inh = disrupts binding of P. falciparum AMA1 to RON2; AlphaScreen AMA1-biotinylated RON2 peptide binding; Potency, µM (doses to about 58.2 µM), for the others: at the highest dose activity change, negative = inhibition, hits mostly inhibitors; 360,000 tested, 0.2% active; AID 720542;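 note: potency is the fitted concentration of half-maximal effect; 0% = vehicle wells and -100% = peptide control; nearly all actives have a fitted effect of over 45% in size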
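AMA1 (3D7) with his tag at 25 nM final met compounds first, then biotinylated RON2 peptide at 25 nM; detection used donor plus acceptor beads, 10 µg/mL apiece, read by AlphaScreen after 30 min at room temperature.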
Pf growth 96h = inhibits malaria parasite growth, 96 h. P. falciparum luciferase reporter growth, 96 h. Potency, µM (highest dose often 28.7 µM), for inactives: at the highest dose activity change, negative = inhibition, actives largely listed as inhibitors. 320,000 tested, 6.9% active. AID 504834; note: potency is the fitted concentration of half-maximal effect; % is set by controls: 0 for no effect and ±100 for the full control effect
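Two-generation exposure (96 h) targets delayed-death phenotype. Reporter parasites carrying integrated firefly luciferase, in red cells at 2% hematocrit and 0.05% parasitemia final, kept at 37 C, 5% CO2; luminescence loss indicates inhibition.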
HCV inhibitor = blocks hepatitis C virus; Huh7.5.1 HCVcc-Cre infection, luciferase reporter, 44 h; Potency, µM (top dose mostly 41.8 µM), for inactives: at the highest dose activity change, negative = inhibition, actives largely listed as inhibitors; 340,000 tested, 3.4% active; note: potency is the fitted concentration of half-maximal effect; % is set by controls: 0 for no effect and ±100 for the full control effect
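Cells (1,000/well) were plated 4 h before compound, then infected with HCVcc-Cre virus (~0.5 moi). After 44 h further culture, infection was read as luciferase luminescence following a 15 min substrate incubation at room temperature.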
Cycloheximide cs = counter-screen for Shiga toxin inhibitors: cycloheximide protein synthesis inhibition. cell reporter, cycloheximide protein synthesis inhibition counterscreen. max response, %. 300,000 tested, 12% active. AID 2314; in the data active = max response mostly above about 13%, no sharp cut-off; inactive = mostly below about 14%; note: read at 38.3 µM for the half of the compounds with a filed dose; 0% is about no effect
Shiga toxin inh = blocks Shiga toxin action in Vero cells; Vero cells, Shiga toxin protein synthesis inhibition reporter; inhibition, % at 38.7 µM; 290,000 tested, 9.2% active; AID 2315; in the data active = inhibition mostly above about 28%, no sharp cut-off; inactive = mostly below about 43%; note: 0% is about no effect
The depositor's hits bear a star; u = inconclusive; x = no result shown; [ ] = another dose, or the depositor's remark. Hits are enriched below; roughly 21% of the tested compounds scored in any of these assays. Unless noted, calls come from the whole dose curve; as a rule, active = well fitted curve in the direction sought with a large enough effect; inconclusive = small, poorly fitted or top-dose-only effect, or another doubt; inactive = no such curve, though single readings can be large; an effect the other way counts as inactive or inconclusive.

SMILES	Pf growth 48h	AMA1-RON2 inh	Pf growth 96h	HCV inhibitor	Cycloheximide cs	Shiga toxin inh
COC(=O)c1cccc(N(CC(=O)NC2CCCC2)C(=O)CNC(=O)c2cccs2)c1	6%	6%	33%	15%	-4	7
Cc1cc(C)c(C(=O)c2ccccc2C(=O)O)c(C)c1	x	0%	x	x	x	x
CC(C)Cc1nc(N2CCN(C(=O)c3ccco3)CC2)c(C#N)c2c1CCC2	2.3µM*	-22%	38%	u	9	52
Cc1cccc(N(C(=O)Nc2ccc(Cl)cc2)C2=NCC(C)S2)n1 (stereo unspecified)	21%	13%	u	-16%	20*	28
COc1ccc(COC(=O)C2CCN(C(=O)c3ccc(Cl)cc3)CC2)cc1F	-9%	1%	38%	17%	x	x
Cc1ccc2oc(-c3cccc(NC(=O)Cn4cnc5c(=O)n(C)c(=O)n(C)c54)c3)nc2c1	172%	x	436%	x	34*	137*
Cc1ccc(C(=O)c2oc3ccccc3c2NC(=O)c2cc(-c3cc(C)ccc3O)n[nH]2)cc1	0.33µM*	132%	0.33µM*	-30%	-5	3
COC(=O)C1=C(C)N(Cc2ccccc2)C(=S)N[C@H]1CCc1ccccc1	u	x	-6%	x	-2	3
COc1cccc(-c2cnc(C(O)c3cc(C)ccc3C)[nH]2)c1 (stereo unspecified)	x	-17%	x	x	x	x
Cc1ccc(Cn2c(N3CCN(C)CC3)nc3c2c(=O)[nH]c(=O)n3C)cc1	-15%	5%	12%	8%	-2	-12
Oc1cccc(/C=N/Nc2ncnc3c2ncn3Cc2ccccc2)c1	27%	-11%	u	2%	18*	53*
O=C1C=C(Nc2cccnc2)c2ccccc2C1=O	x	-14%	x	13µM*	x	x
C[C@@H]1C[C@H]2[C@@H]3C[C@H](F)C4=CC(=O)C=C[C@]4(C)[C@@]3(Cl)[C@@H](O)C[C@]2(C)[C@H]1C(=O)COC(=O)C(C)(C)C	1µM*	-5%	1%	13%	x	x
O=C(/C=C/c1cccnc1)c1ccccc1O	-2%	5%	-6%	-16%	-1	-15
Cc1ccc2c(C)nc(Nc3nc(CSc4nnnn4-c4ccccc4)cc(=O)[nH]3)nc2c1	2.3µM*	8%	x	11µM*	4	-10
COc1ccc2nc(Nc3nc(C)c(C(C)=O)s3)sc2c1	u	u	2%	u	55*	108*
COc1cc2cc(C(=O)NC(C)c3cccc4ccccc34)c(N)nc2cc1OC (stereo unspecified)	x	3%	x	x	x	x
CCSC(=Nc1ccccc1)Nc1ccccc1	0%	-10%	0%	9%	-4	2
COc1ccc(-n2c(SC(C)C(=O)Nc3ncc(Cl)cc3Cl)nc3ccccc32)cc1 (stereo unspecified)	10µM*	-7%	u	u	2	-2
COc1ccc(C(=O)/C=C/Nc2ccc(S(=O)(=O)Nc3nc(C)cc(C)n3)cc2)c(OC)c1	u	-11%	u	3%	1	44
CSc1ncc(C(=O)Nc2ccccc2F)c(-c2ccccc2)n1	-10%	-2%	-13%	4%	-2	-4
COc1ccc(CNC(=O)C[C@H]2C[C@H](C(=O)N3CCOCC3)[C@@]3(C)c4[nH]c5ccc(Cl)cc5c4CCN3C2=O)cc1OC	x	-14%	x	u	x	x
O=C(CN1CCN(S(=O)(=O)c2cc(C(F)(F)F)ccc2Cl)CC1)N1CCc2ccccc2C1	13µM*	5%	u	11µM*	x	x
O=C(O)C1=CCC(c2ccc(Cl)c(Cl)c2)N(S(=O)(=O)c2ccc(F)cc2)C1c1cccc(F)c1 (stereo unspecified)	x	3%	x	x	x	x
COc1cccc(CN2CCNC(=O)C2CC(=O)NCCCC2CCCC2)c1OC (stereo unspecified)	0%	1%	66%	x	6	19
SMILES	Pf growth 48h	AMA1-RON2 inh	Pf growth 96h	HCV inhibitor	Cycloheximide cs	Shiga toxin inh
COc1ccc(C23CC4CC(CC(C(=O)O)(C4)C2)C3)c(F)c1	18%	-9%	-7%	16%	-4	-3
Cc1ccc(S(=O)(=O)NCCNc2ccc([N+](=O)[O-])cc2C(F)(F)F)cc1	10µM*	2%	4.1µM*	-10%	-1	-12
O=[N+]([O-])c1ccc(C2=NN(c3ccccc3)C(c3ccco3)C2)cc1 (stereo unspecified)	u	-28%	u	-2%	34*	60*
CC1CCN(S(=O)(=O)N2CCC(C(=O)NC(C)c3ccccc3)CC2)CC1 (stereo unspecified)	x	-7%	x	x	x	x
CCCCCCOc1ccc(C(=O)O)cc1	14%	-5%	4%	15%	16*	42*
Cc1ccc(NC(=O)CNC2CCCCC2)cc1Cl	u	14%	0.74µM*	-21%	8	4
Cc1ccc(N2C(=O)c3ccccc3C2Nc2ccccc2F)nc1 (stereo unspecified)	x	4%	u	u	32*	55*
COc1ccc(OC)c(NC(=O)COc2coc(CN3CCCc4ccccc43)cc2=O)c1	10µM*	-4%	u	u	x	x
Cc1ccc(S(=O)(=O)N2CCOCC2)cc1C(=O)Nc1ccccc1N1CCOCC1	-14%	3%	-29%	15%	x	x
COc1ccc(C2(CO)OC(CO)C(O)C2O)cc1 (stereo unspecified)	x	-1%	x	19%	x	x
CCCCC1(C)OC(=O)C(=Cc2ccc(N(C)C)cc2)C(=O)O1 (stereo unspecified)	14%	-5%	113%	11%	-3	-2
COc1ccc(/C=C2\Oc3cc(OCC(N)=O)ccc3C2=O)cc1OC	6%	1%	16%	3%	-2	2
CCNc1nc(NCC)n2c(SCC(=O)Nc3cccc(Cl)c3)nnc2n1	12µM*	-16%	5.2µM*	u	x	x
COc1ccc(C=O)cc1O	9%	-7%	-8%	26%	-7	0
O=C(Cn1nnc2ccccc2c1=O)NC1CCCc2ccccc21 (stereo unspecified)	8%	18%	10µM*	-6%	-1	-6
O=C(/C=C/Nc1cccc([N+](=O)[O-])c1)c1cccs1	x	2%	152%	3%	32*	89*
O=[N+]([O-])c1ccc(O)c(/C=N/Nc2nc3ccccc3[nH]2)c1	2.3µM*	41%	76%	11µM*	19*	9
Cc1cccc(-c2noc(CCCC(=O)N3CCOCC3)n2)c1	39%	-1%	x	20%	11*	11
COc1ccc(C2/C=C\CN(C(=O)c3ccccc3)C(C)C(=O)N2Cc2ccc(F)cc2)cc1 (stereo unspecified)	x	x	x	x	0	-14
CCOC(=O)[C@]12CCC=C1N(Cc1ccc(Cl)cc1Cl)C(=O)[C@H](CC(=O)N1CCOCC1)C2	x	-1%	x	x	x	x
CC1CCN(CC(=O)Nc2ccc(S(=O)(=O)N3C(C)CCCC3C)cc2)CC1 (stereo unspecified)	u	-2%	5%	19%	-3	13
CCCOc1ccc(CN(CCO)CCO)cc1[N+](=O)[O-]	u	-5%	u	8%	-2	19
COc1ccc(CC(=O)NNC(=O)c2ccco2)cc1	2%	22%	41%	16%	4	22
